The text below walks through data of PubChem BioAssay (EPA / NIEHS).

Records with an inconclusive call do not appear. Calls of active or inactive are those of the source. The calls were made as follows, unless noted: active = hit-call score of the fitted dose curve at least 0.9, where 1 is the maximum; inactive = score below 0.9.

The nature of assay [1]: BSK_4H_Eotaxin3: BioMAP Diversity Plus: 4H Assay for Eotaxin 3 Biomarker Activity (AID 2283000).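 Also: CCL26 protein level quantified by ELISA in parallel with SRB cytotoxicity check.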 The settings on record: primary human endothelial cells (HUVEC); actives raise or lower the signal. In short, it runs like this: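 Endothelial primary cells (human umbilical vein) exposed to compound for 24 h. ELISA detection of Eotaxin-3.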
Read-out in assay [2]: Intercellular Adhesion Molecule 1 (ICAM1), ICAM1 (gene 3383)
In words: BSK_3C_ICAM1: BioMAP Diversity Plus: 3C Assay for Intercellular Adhesion Molecule 1 (ICAM1) Biomarker Activity (AID 2283003). Conditions: primary human endothelial cells (HUVEC); actives raise or lower the signal. In a few lines:
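ICAM-1 levels measured by ELISA after HUVEC cultures in the 3C system had been dosed for 24 h. Gain or loss of signal relative to DMSO was fitted in both directions.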

Assay [3] addresses human Retinoic Acid Receptor beta (RARb), RARB (gene 5915) (UniProt P10826). Description: ATG_RARb_TRANS: Attagene TRANS-FACTORIAL HepG2 Assay for human Retinoic Acid Receptor beta (AID 2283004; active = hit-call score of the fitted dose curve at least 0.9, where 1 is the maximum). In a few lines: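 HepG2, transient MRTU transfection, NR–Gal4 chimera, 24 h treatment; RT-PCR plus CE fluorescence detection of reporter mRNA; gain of signal vs DMSO.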
Assay [4] addresses Retinoic acid receptor alpha (Homo sapiens) (UniProt P10276). Description: ATG_RARa_TRANS: Attagene TRANS-FACTORIAL HepG2 Assay for human Retinoic Acid Receptor alpha (RARa) (AID 2283005; active = hit-call score of the fitted dose curve at least 0.9, where 1 is the maximum). In a few lines:
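Reporter transcripts, measured by RT-PCR with fluorescent labeling and capillary electrophoresis after 24 h dosing, reflect activity of an exogenous human RARa–GAL4 fusion in transiently transfected HepG2. Fitted for increase relative to DMSO.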

Assay [5] can be described thus: BSK_3C_Proliferation: Cell Proliferation Assessment in the BioMAP Diversity Plus: 3C Assay (AID 2283006).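 As to AC50: potency may reflect either rise or fall in cell number versus DMSO.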 Conditions: primary human endothelial cells (HUVEC). In short, it runs like this:
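Read-out is total protein by SRB absorbance at 560 nm, taken as a proxy for relative cell number. Primary human umbilical vein endothelium cultured below confluence was dosed for 48 h, TCA-fixed and SRB-stained; curves were fitted bidirectionally versus DMSO.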

Assay [6] has as its target Nuclear receptor subfamily 1 group I member 2 (Homo sapiens) (UniProt O75469). In words: ATG_PXR_TRANS: Attagene TRANS-FACTORIAL HepG2 Assay for human Pregnane X Receptor (PXR) (AID 2283008; active = hit-call score of the fitted dose curve at least 0.9, where 1 is the maximum). In a few lines:
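Measures mRNA induction of a GAL4-UAS-driven reporter in human HepG2 cells transiently expressing PXR fused to Gal4, following 24 h treatment. DMSO served as negative control and baseline.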

Assay [7] deals with human Retinoic Acid Receptor gamma (RARg), RARG (gene 5916) (UniProt P13631). Description: ATG_RARg_TRANS: Attagene TRANS-FACTORIAL HepG2 Assay for human Retinoic Acid Receptor gamma (RARg) (AID 2283009; active = hit-call score of the fitted dose curve at least 0.9, where 1 is the maximum). In short, it runs like this:
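Transient transfection of HepG2 with multi-reporter constructs, then 24 h chemical treatment. Total RNA isolated, reverse-transcribed, PCR-amplified, fluorescently labelled and resolved by capillary electrophoresis; activity scored as mRNA induction versus DMSO.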

Assay [8] has as its target human RAR-related Orphan Receptor gamma (RORg), RORC (gene 6097) (UniProt P51449). Description: ATG_RORg_TRANS: Attagene TRANS-FACTORIAL HepG2 Assay for human RAR-related Orphan Receptor gamma (RORg) (AID 2283011; active = hit-call score of the fitted dose curve at least 0.9, where 1 is the maximum). In short, it runs like this:
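Activity is scored as increase in GAL4-UAS reporter mRNA over DMSO, detected by fluorescent RT-PCR and capillary electrophoresis in HepG2 cells transiently expressing a RORg-Gal4 chimera, 24 h after dosing.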

Assay [9] concerns the target Retinoic acid receptor RXR-alpha (Homo sapiens) (UniProt P19793). In words: ATG_RXRa_TRANS: Attagene TRANS-FACTORIAL HepG2 Assay for human Retinoid X Receptor alpha (RXRa) (AID 2283012; active = hit-call score of the fitted dose curve at least 0.9, where 1 is the maximum). In short, it runs like this: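 Transient transfection of human HepG2 with multiple GAL4-UAS reporter constructs; 24 h compound exposure; total RNA isolated, reverse-transcribed, PCR-amplified, 6-FAM labelled, HpaI-cut, resolved by capillary electrophoresis. Positive-direction fit versus DMSO.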

Assay [10] addresses human Retinoid X Receptor beta (RXRb), RXRB (gene 6257) (UniProt P28702). Description: ATG_RXRb_TRANS: Attagene TRANS-FACTORIAL HepG2 Assay for human Retinoid X Receptor beta (RXRb) (AID 2283013; active = hit-call score of the fitted dose curve at least 0.9, where 1 is the maximum). In short, it runs like this:
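Transfect HepG2 with GAL4-UAS multi-reporter constructs (chimeric NR-Gal4, TRANS format); dose compound 24 h; isolate RNA, RT-PCR, FAM primer extension, HpaI digest; quantify by capillary electrophoresis; positive direction vs DMSO.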

Read-out in assay [11]: E-selectin (Homo sapiens) (UniProt P16581)
Description: BSK_3C_Eselectin: BioMAP Diversity Plus: 3C Assay for Eselectin Biomarker Activity (AID 2283015).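 Also: cell surface E-selectin protein quantified by ELISA 24 h after dosing.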 Conditions: primary human endothelial cells (HUVEC); actives raise or lower the signal. In a few lines:
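Human vascular endothelium from umbilical vein is exposed to test chemicals for 24 h. E-selectin levels are read by ELISA and compared with DMSO controls.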

Read-out in assay [12]: Interleukin-1 alpha (IL1a), IL1A (gene 3552)
Description: BSK_BE3C_IL1a: BioMAP Diversity Plus: BE3C Assay for Interleukin-1 alpha (IL1a) Biomarker Activity (AID 2283016). The settings on record: primary human bronchial epithelial cells; actives raise or lower the signal. In short, it runs like this: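 BE3C primary human bronchial epithelium; cpd 24 h; IL-1a by ELISA; bidirectional fit vs DMSO; parallel SRB (0.1% SRB, 10% TCA fix, 560 nm) for cytotoxicity.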

Read-out in assay [13]: Monocyte Chemoattractant Protein-1 (MCP1), CCL2 (gene 6347)
In words: BSK_3C_MCP1: BioMAP Diversity Plus: 3C Assay for Monocyte Chemoattractant Protein-1 (MCP1) Biomarker Activity (AID 2283017). The settings on record: primary human endothelial cells (HUVEC); actives raise or lower the signal. In short, it runs like this:
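Endothelial cells from human umbilical vein are dosed with chemical, cultured 24 h, then assayed for MCP-1 by ELISA; both increases and decreases are modelled against DMSO controls.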

Read-out in assay [14]: Interleukin-8 (IL8), CXCL8 (gene 3576)
In words: BSK_3C_IL8: BioMAP Diversity Plus: 3C Assay for Interleukin-8 (IL8) Biomarker Activity (AID 2283020). Conditions: primary human endothelial cells (HUVEC); actives raise or lower the signal. In a few lines:
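ELISA read-out of IL-8 from human umbilical vein endothelium, measured 24 h after chemical dosing. Activity is expressed relative to DMSO negative control, with both increases and decreases fitted.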

The target in assay [15] is human Peroxisome Proliferator-activated Receptor alpha (PPARa), PPARA (gene 5465) (UniProt Q07869). In words: ATG_PPARa_TRANS: Attagene TRANS-FACTORIAL HepG2 Assay for human Peroxisome Proliferator-activated Receptor alpha (PPARa) (AID 2283001; active = hit-call score of the fitted dose curve at least 0.9, where 1 is the maximum). In a few lines: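 Read-out is fluorescence of reporter cDNA fragments resolved by capillary electrophoresis after RT-PCR. Human HepG2 liver cells carried transfected PPARa-Gal4 chimera and GAL4-UAS reporter units, treated 24 h; activity scored as increase over DMSO.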
Chain of human Peroxisome Proliferator-activated Receptor alpha (PPARa), PPARA (gene 5465) (Q07869 whole entry, looked up, the tested form may be a part): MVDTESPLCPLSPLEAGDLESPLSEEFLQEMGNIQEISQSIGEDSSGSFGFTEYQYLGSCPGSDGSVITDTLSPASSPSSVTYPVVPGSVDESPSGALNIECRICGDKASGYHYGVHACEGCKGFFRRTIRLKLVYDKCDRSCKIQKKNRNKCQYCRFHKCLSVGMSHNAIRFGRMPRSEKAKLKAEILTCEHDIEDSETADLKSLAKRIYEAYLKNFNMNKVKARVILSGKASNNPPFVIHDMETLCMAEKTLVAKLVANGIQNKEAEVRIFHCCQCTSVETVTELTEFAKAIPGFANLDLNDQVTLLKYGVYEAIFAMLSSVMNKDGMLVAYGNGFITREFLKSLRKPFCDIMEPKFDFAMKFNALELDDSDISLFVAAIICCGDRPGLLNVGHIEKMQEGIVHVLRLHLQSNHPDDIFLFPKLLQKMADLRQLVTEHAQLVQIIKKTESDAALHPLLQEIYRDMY

The target in assay [16] is human Peroxisome Proliferator-activated Receptor delta (PPARd), PPARD (gene 5467) (UniProt Q03181). Description: ATG_PPARd_TRANS: Attagene TRANS-FACTORIAL HepG2 Assay for human Peroxisome Proliferator-activated Receptor delta (PPARd) (AID 2283002; active = hit-call score of the fitted dose curve at least 0.9, where 1 is the maximum). In short, it runs like this:
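Read-out is induced reporter mRNA, quantified by RT-PCR with fluorescent labelling and capillary electrophoresis after 24 h dosing. Cells are HepG2 transiently carrying multiple GAL4-UAS reporter units driven by exogenous NR-GAL4 chimeras; DMSO serves as baseline.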

Assay [17] has as its target Peroxisome proliferator-activated receptor gamma (Homo sapiens) (UniProt P37231). Description: ATG_PPARg_TRANS: Attagene TRANS-FACTORIAL HepG2 Assay for human Peroxisome Proliferator-activated Receptor-gamma (PPARg) (AID 2283007; active = hit-call score of the fitted dose curve at least 0.9, where 1 is the maximum). In a few lines:
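Multiplexed reporter transcription units in HepG2, 24 h dosing, reporter transcripts quantified by fluorescent RT-PCR and capillary electrophoresis. Increase over DMSO scored.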

Read-out in assay [18]: Human Leukocyte Antigen - DR isotype (HLADR), HLA-DRA (gene 3122)
In words: BSK_3C_HLADR: BioMAP Diversity Plus: 3C Assay for Human Leukocyte Antigen - DR isotype (HLADR) Biomarker Activity (AID 2283019).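 As to outcome: ELISA of cell-surface HLA-DR on HUVEC 24 h after dosing.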 The settings on record: primary human endothelial cells (HUVEC); actives raise or lower the signal. In short, it runs like this: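 Endothelial cells from human umbilical vein are treated with test chemical; after 24 h, HLA-DR levels are measured by ELISA. Data are fitted in both directions using DMSO as the baseline.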

Assay [19] addresses human Thyroid Receptor alpha (THRa1), THRA (gene 7067) (UniProt P10827). Description: ATG_THRa1_TRANS: Attagene TRANS-FACTORIAL HepG2 Assay for human Thyroid Receptor alpha (THRa1) (AID 2283014; active = hit-call score of the fitted dose curve at least 0.9, where 1 is the maximum). In short, it runs like this:
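First, HepG2 cells receive multiple GAL4-UAS reporter units and the chimeric receptor. They are then dosed for 24 h, after which RNA is reverse-transcribed, amplified, labelled, HpaI-cut and sized by capillary electrophoresis; gain relative to DMSO is scored.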

Read-out in assay [20]: Monocyte Chemoattractant Protein-1 (MCP1), CCL2 (gene 6347)
Description: BSK_4H_MCP1: BioMAP Diversity Plus: 4H Assay for Monocyte Chemoattractant Protein-1 (MCP1) Biomarker Activity (AID 2283018). Conditions: primary human endothelial cells (HUVEC); actives raise or lower the signal. In short, it runs like this: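 ELISA read-out of MCP-1 from human vascular endothelial primary cells taken at 24 hours after compound exposure. Activity was fitted in both directions relative to DMSO, which served as negative control.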

Chain of human RAR-related Orphan Receptor gamma (RORg), RORC (gene 6097) (P51449 whole entry, looked up, the tested form may be a part): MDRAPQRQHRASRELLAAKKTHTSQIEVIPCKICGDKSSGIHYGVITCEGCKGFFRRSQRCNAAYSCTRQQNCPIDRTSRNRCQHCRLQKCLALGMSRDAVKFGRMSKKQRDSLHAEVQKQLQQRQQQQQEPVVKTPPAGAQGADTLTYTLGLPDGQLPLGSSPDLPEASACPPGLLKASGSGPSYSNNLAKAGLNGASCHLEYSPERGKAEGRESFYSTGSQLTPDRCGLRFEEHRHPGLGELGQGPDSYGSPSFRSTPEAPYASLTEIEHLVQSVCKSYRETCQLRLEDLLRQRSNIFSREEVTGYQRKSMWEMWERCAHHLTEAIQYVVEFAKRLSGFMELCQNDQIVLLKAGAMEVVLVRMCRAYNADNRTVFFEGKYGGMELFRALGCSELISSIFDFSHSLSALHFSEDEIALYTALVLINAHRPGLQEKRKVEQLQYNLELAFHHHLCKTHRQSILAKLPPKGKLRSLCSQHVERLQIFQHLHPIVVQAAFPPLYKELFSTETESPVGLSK
Chain of Retinoic acid receptor RXR-alpha (Homo sapiens) (P19793 whole entry, looked up, the tested form may be a part): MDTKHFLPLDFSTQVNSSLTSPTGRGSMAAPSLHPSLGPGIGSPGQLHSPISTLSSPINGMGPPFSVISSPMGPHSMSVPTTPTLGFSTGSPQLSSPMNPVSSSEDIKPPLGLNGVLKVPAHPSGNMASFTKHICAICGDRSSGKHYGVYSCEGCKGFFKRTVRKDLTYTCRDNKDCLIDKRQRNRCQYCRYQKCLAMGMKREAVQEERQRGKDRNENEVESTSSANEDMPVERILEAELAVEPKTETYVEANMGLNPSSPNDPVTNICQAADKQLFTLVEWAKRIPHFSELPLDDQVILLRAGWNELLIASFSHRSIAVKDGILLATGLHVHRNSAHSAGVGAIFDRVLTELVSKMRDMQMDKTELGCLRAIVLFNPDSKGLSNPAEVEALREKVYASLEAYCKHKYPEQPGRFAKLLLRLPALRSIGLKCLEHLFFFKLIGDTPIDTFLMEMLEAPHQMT
Chain of Peroxisome proliferator-activated receptor gamma (Homo sapiens) (P37231 whole entry, looked up): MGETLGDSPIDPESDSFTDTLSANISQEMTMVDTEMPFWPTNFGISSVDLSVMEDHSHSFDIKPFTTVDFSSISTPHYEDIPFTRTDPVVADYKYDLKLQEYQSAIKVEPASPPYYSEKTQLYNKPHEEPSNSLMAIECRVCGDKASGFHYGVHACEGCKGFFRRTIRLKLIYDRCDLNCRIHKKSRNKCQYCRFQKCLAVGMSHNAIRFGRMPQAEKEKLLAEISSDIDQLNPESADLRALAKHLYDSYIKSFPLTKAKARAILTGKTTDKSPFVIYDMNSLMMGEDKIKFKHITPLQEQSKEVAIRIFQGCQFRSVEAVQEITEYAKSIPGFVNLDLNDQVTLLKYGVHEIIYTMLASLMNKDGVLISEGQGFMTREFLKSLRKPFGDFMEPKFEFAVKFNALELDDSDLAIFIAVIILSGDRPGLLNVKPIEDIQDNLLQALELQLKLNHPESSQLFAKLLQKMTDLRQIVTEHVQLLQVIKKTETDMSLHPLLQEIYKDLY
Chain of human Retinoid X Receptor beta (RXRb), RXRB (gene 6257) (P28702 whole entry, looked up, the tested form may be a part): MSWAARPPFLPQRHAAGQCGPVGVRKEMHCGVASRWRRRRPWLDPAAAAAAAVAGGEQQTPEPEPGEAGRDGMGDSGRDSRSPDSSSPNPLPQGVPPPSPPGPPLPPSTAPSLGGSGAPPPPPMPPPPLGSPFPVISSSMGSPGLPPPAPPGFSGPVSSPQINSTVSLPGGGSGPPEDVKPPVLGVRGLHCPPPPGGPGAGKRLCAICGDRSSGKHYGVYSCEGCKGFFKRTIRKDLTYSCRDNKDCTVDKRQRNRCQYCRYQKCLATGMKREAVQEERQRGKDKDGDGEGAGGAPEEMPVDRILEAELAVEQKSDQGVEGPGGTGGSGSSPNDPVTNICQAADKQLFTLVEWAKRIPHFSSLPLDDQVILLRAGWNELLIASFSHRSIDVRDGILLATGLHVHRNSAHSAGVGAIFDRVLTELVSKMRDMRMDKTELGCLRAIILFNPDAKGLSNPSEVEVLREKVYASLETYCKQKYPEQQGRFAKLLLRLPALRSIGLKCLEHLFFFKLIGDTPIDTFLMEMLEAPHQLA
Chain of E-selectin (Homo sapiens) (P16581 whole entry, looked up): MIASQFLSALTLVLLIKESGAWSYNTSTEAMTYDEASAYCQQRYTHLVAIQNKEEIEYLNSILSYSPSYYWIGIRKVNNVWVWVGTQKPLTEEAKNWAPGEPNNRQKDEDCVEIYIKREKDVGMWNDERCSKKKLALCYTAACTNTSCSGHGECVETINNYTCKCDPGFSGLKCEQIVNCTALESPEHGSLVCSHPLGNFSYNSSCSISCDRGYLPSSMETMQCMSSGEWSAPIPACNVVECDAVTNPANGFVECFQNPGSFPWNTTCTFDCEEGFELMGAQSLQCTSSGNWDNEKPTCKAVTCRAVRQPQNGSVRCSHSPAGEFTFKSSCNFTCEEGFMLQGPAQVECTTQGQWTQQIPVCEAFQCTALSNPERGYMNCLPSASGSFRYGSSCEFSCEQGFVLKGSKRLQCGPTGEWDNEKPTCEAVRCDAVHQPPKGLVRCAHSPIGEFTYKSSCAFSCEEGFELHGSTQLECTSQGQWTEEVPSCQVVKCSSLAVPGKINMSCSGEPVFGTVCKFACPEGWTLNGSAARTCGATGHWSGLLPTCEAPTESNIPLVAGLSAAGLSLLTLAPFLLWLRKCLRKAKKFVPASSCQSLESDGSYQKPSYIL
Chain of Nuclear receptor subfamily 1 group I member 2 (Homo sapiens) (O75469 whole entry, looked up, the tested form may be a part): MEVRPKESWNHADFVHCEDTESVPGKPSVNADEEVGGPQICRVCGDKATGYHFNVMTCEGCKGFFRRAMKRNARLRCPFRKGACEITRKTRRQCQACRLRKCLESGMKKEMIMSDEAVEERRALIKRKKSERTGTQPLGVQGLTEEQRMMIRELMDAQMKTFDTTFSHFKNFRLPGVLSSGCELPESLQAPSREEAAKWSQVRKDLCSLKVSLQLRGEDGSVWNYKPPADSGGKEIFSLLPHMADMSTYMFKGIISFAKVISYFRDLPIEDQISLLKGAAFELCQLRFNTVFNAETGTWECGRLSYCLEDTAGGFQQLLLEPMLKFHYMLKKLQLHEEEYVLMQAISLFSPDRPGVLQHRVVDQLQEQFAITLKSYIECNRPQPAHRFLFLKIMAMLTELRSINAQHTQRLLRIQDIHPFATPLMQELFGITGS
Chain of human Peroxisome Proliferator-activated Receptor delta (PPARd), PPARD (gene 5467) (Q03181 whole entry, looked up, the tested form may be a part): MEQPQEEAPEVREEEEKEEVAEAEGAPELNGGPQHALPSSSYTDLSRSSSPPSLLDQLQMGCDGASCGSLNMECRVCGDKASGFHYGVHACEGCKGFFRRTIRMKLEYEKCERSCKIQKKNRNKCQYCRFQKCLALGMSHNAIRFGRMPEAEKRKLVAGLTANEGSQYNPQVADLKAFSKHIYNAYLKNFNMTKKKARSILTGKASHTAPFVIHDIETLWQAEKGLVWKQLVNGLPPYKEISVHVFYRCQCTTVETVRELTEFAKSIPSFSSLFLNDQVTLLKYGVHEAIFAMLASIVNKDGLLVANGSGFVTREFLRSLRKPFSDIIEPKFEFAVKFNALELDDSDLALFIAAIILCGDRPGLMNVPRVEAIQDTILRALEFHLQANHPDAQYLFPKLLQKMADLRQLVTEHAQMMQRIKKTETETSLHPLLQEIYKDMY
Chain of human Thyroid Receptor alpha (THRa1), THRA (gene 7067) (P10827 whole entry, looked up, the tested form may be a part): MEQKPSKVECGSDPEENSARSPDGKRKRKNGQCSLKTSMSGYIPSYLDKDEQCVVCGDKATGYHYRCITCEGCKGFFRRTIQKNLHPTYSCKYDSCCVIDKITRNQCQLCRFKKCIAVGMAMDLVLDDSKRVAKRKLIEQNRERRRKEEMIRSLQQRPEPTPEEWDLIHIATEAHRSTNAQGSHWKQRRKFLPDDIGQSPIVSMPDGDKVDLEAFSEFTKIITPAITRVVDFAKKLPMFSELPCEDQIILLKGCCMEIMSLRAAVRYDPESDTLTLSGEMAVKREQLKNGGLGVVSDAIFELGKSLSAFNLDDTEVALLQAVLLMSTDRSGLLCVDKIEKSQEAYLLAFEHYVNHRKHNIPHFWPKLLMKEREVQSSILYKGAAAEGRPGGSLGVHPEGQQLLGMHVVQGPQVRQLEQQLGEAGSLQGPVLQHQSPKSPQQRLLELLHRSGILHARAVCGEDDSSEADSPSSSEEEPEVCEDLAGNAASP
Chain of Retinoic acid receptor alpha (Homo sapiens) (P10276 whole entry, looked up, the tested form may be a part): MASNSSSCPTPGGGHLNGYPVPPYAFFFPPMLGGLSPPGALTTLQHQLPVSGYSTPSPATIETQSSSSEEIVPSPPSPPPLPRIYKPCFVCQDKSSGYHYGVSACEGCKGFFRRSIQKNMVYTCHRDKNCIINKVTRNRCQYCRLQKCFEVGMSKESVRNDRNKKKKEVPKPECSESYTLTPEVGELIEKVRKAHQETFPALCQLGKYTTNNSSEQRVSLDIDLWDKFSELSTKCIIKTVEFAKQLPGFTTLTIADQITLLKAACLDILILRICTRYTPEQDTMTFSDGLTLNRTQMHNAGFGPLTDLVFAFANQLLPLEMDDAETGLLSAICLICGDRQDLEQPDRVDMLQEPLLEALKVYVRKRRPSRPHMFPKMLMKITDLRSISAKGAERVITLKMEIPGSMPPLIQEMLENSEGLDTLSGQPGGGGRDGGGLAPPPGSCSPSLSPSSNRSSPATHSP

What is called AC50 is the concentration at which the activity in the assay is half-maximal. In the case of `CN1CCCC1=O`, the outcome in assay [1], in assay [2], in assay [3], in [4], in assay [5] and in assay [6] was inactive. In addition, the compound was classed as inactive in assay [7], in assay [8], in assay [9], in assay [11], in assay [12] and in assay [13]. The result in assay [14] was inactive. Further, the AC50 in assay [10] was 31.5 µM (active).
`CN1CCN(Cc2cc(-c3ccc4[nH]c(=O)oc4c3)co2)[C@@H](c2ccc(F)cc2)C1`: the compound was classed as inactive in assay [15], in assay [16], in assay [2], in assay [6], in [9] and in assay [11]. In addition, the outcome in assay [12] and in [14] was inactive. In addition, the concentration at half-maximal activity (AC50) in assay [5] is 23.4 µM (active); in assay [17], 42.4 µM (active); in [13], 17.6 µM (active); in assay [18] it was 27.6 µM (active).
Turning to `CCNc1cccc(C)c1`, the compound was called inactive in [15], in assay [16], in assay [2], in assay [4], in assay [5] and in [17]. Further, the compound was called inactive in assay [6], in assay [7], in [9], in assay [10], in [19] and in [11]. Also, the outcome in assay [12] and in assay [13] was inactive.
On to `COc1cc(S(=O)(=O)O)c(C)cc1N=Nc1c(O)ccc2cc(S(=O)(=O)O)ccc12`, for which the result in assay [1], in [16], in assay [2], in assay [5], in assay [17] and in [8] was inactive. For the same compound, the result in [9], in [11], in assay [12], in [13], in [20] and in [18] was inactive.
As for `Nc1ccc(S(=O)(=O)c2ccc(N)cc2)cc1`, the result in assay [1], in [16], in assay [2], in [5], in [17] and in assay [6] was inactive. In addition, the outcome in assay [8], in assay [9], in assay [11], in assay [12], in assay [13] and in [20] was inactive. The result in [18] and in [14] was inactive.
As for `CCOc1ccc2c(c1)C(C)=CC(C)(C)N2`, the call in [15], in assay [2], in assay [5], in assay [8], in [11] and in assay [12] was inactive. For the same compound, the outcome in [13], in assay [20], in assay [18] and in assay [14] was inactive. Further, the AC50 was 170 µM (active) in [16]; 28.7 µM (active) in assay [17]; 1.86 µM (active) in [6]; 100 µM (active) in [9]; 6.69 µM (active) in assay [10]; 100 µM (active) in [19].
